Laboratory results from PubChem BioAssay AID504339 (National Center for Advancing Translational Sciences (NCATS), 2011).
Among all 390,000 compounds or so, about 17,000 (4.4%) were called active. Roughly 8% stayed inconclusive and do not appear here. Many of the other results were omitted from the sample, so actives are more common in it than they were. Unmarked numbers belong to inactive results. Calls come from the whole dose curve; as a rule, active = well fitted inhibition curve with a large enough effect; inconclusive = small, poorly fitted or top-dose-only effect; inactive = no such curve, though single readings can be large or run the other way.

biological target: Lysine-specific demethylase 4A (Homo sapiens) (UniProt O75164); assay: qHTS Assay for Inhibitors of JMJD2A-Tudor Domain; conditions: AlphaScreen JMJD2A-Tudor / H3K4me3 peptide binding; series mostly up to 114 µM; activity change, negative = inhibition: at the top concentration; note: nearly all actives have a fitted effect of over 50% in size
% is set by controls: 0 for no effect and ±100 for the full control effect; potency is the fitted concentration of half-maximal effect.

Lysine-specific demethylase 4A (Homo sapiens), sequence (O75164 whole entry, looked up, the tested form may be a part): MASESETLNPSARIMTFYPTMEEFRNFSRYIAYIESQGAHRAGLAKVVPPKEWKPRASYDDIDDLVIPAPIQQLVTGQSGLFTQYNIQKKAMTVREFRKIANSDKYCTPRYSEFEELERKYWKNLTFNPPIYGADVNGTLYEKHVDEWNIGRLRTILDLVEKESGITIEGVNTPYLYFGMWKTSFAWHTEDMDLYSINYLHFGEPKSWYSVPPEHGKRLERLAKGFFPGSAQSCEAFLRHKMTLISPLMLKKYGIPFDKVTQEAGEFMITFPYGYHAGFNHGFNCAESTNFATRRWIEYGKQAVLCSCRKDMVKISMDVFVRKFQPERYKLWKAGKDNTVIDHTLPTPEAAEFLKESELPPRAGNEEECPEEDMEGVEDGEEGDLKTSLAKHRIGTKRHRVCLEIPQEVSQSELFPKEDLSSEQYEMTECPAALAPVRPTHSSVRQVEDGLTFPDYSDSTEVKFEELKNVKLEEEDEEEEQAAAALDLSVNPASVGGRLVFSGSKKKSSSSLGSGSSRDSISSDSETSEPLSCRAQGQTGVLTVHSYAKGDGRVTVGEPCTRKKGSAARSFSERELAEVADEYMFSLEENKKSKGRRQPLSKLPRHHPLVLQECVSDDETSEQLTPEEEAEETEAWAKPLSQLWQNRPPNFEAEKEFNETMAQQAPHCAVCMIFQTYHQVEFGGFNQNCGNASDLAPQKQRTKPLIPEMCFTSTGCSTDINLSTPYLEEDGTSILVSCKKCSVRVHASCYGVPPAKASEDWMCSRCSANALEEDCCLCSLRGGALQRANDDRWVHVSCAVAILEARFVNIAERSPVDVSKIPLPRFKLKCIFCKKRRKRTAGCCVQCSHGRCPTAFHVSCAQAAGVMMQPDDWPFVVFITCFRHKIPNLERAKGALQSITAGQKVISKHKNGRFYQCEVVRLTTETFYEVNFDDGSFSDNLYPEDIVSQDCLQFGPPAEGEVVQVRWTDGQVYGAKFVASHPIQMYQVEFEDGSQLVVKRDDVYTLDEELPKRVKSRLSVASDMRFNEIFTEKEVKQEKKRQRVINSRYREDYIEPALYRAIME

Row | SMILES | activity change, negative = inhibition [%] | Potency
1 | CCOC(=O)c1ccc(NC(=O)CCn2cnnn2)cc1 | 2.61 | –
2 | COc1ccc(CCNC(=O)CCCCn2c(=O)c3ccccc3n(Cc3ccccc3)c2=O)cc1OC | -5.46 | –
3 | Cc1ccc2cccc(O)c2[n+]1[O-] | – | 10 µM (active)
4 | Fc1cccc(-n2ncc3c2ncn2nc(-c4ccccc4Cl)nc32)c1 | -17.7 | –
5 | CCC1CCCCN1C(=S)Nc1ccc(SC(F)F)cc1 (centres undefined) | -6.16 | –
6 | CCc1ccc(CNCc2c(C(=O)O)n(Cc3ccc(F)cc3Cl)c3cc(OC)ccc23)cc1 | -18.7 | –
7 | CCOc1ccc(Nc2nc(Cl)nc(N3CCN(c4ccc(OC)cc4)CC3)n2)cc1 | – | 44.7 µM (active)
8 | COc1ccc(CCN2C(=O)CC(N3CCC(C(N)=O)CC3)C2=O)cc1OC (centres undefined) | -2.49 | –
9 | COc1cccc(OC)c1C(=O)Nc1nnc(C(C)C)s1 | -3.66 | –
10 | O=C(Nc1ccccc1Cl)N1CCC(CN2CCCC2)CC1 | -21.8 | –
11 | COc1cccc(C(=O)NC(=O)Nc2ccc(-c3cc(C(F)(F)F)nn3-c3ccccc3)cc2)c1 | -9.7 | –
12 | Cc1ccc(C)c(N2CCN(C(=O)Cn3ncc4c(=O)oc5ccc(C)cc5c43)CC2)c1 | -6.62 | –
13 | Cc1ccc(Cl)cc1NC(=O)NC1COc2ccccc2C1 (centres undefined) | -16.9 | –
14 | COc1ccccc1CNc1ccc(-c2nc(-c3ccccc3C)no2)cc1[N+](=O)[O-] | -5.3 | –
15 | CN(c1ccccc1)S(=O)(=O)c1ccc2[nH]c(=O)[nH]c2c1 | -18.4 | –
16 | CCOc1ccc(CNC(=O)c2cc(=O)[nH]c3ccc(S(=O)(=O)N4CCCCC4)cc23)cc1 | -11.3 | –
17 | O=C(CSc1nc2ccccc2nc1Cc1ccccc1)N1CCCCC1 | 8.77 | –
18 | Cc1ccc(CNC(=O)CSC2=Nc3ccccc3C3=NC(C)C(=O)N23)cc1 (centres undefined) | -6.62 | –
19 | CCCN(CCC)CCCNC(=O)Cn1ncc2c3ccccc3n(Cc3ccccc3)c2c1=O | -10.4 | –
20 | Cn1c(=O)n(C)c2cc(C(=O)Nc3ccc(Br)cc3)ccc21 | -1.39 | –

Row | SMILES | activity change, negative = inhibition [%] | Potency
21 | C=CCn1c(=S)[nH]c2scc(-c3ccco3)c2c1=O | – | 28.2 µM (active)
22 | Cc1ccc(-n2nnnc2CNC(=O)c2ccccc2C)cc1C | -3.85 | –
23 | Cn1c(=O)c2sccc2n2c(CCC(=O)NCc3ccccc3Cl)nnc12 | -16 | –
24 | CCC(C)Nc1oc(-c2ccc(COc3ccc(Cl)cc3)o2)nc1C#N (centres undefined) | -23.2 | –
25 | Cc1nnc(N/N=C/c2ccccn2)[nH]c1=O | – | 20 µM (active)
26 | Cc1cc(/C=C2/SC(=O)N(CC(=O)OC(C)C)C2=O)c(C)n1C | -18.5 | –
27 | COC(=O)c1ccc(NC(=O)CCc2c(C)nn(-c3ccc(N4CCCC4)nn3)c2C)cc1 | -28 | –
28 | COc1cc(C(=O)N2CCC(c3ccncc3)CC2)cc(OC)c1OC | 8.67 | –
29 | COc1ccc(NC(=O)C(c2ccccc2)N2Cc3ccccc3C2=O)cc1 (centres undefined) | -26 | –
30 | CCc1cccc(NC(=O)c2cc(-c3ccccc3)n[nH]2)c1 | -2.76 | –
31 | CCOC(=O)c1ccccc1NC(=O)c1sc2nc(-c3ccc(F)cc3)cn2c1C | -18.2 | –
32 | CC(C)c1ccc(NC(=S)NC2CC3C=CC2C3)cc1 (centres undefined) | -10 | –
33 | O=C(/C=C/Sc1ncn[nH]1)c1ccc(Cl)cc1 | – | 31.6 µM (active)
34 | O=C(CN1C(=O)/C(=C/c2ccccc2F)Sc2ccccc21)NCc1cccnc1 | – | 89.1 µM (active)
35 | COC(=O)c1ccccc1NC(=O)c1cc(-c2ccccc2O)no1 | -21.7 | –
36 | Cc1ccc(S(=O)(=O)NC2CCCCCC2)cc1 | 0 | –
37 | COc1cccc2sc(NNC(=O)c3nc4ccccc4s3)nc12 | – | 50.1 µM (active)
38 | COc1ccc(CN2CCCC(N3CCc4ccccc4C3)C2)c(O)c1 (centres undefined) | -25.6 | –
39 | CCC(=O)Nc1ccc(C)cc1-c1nc2ccccc2n(Cc2ccccc2)c1=O | -0.993 | –
40 | COc1ccc(OC)c(Nc2nc(-c3ccc(O)c(O)c3)cs2)c1 | – | 10 µM (active)

Row | SMILES | activity change, negative = inhibition [%] | Potency
41 | CCCCc1nn2c(=O)cc(COC(=O)c3ccccc3NC(=O)C(C)(C)C)nc2s1 | -11.6 | –
42 | CCC1=Nc2cc(C(=O)NCCCOC(C)C)ccc2Sc2ccc(C)cc21 | -26.2 | –
43 | CCOC(=O)c1ccccc1NC(=O)c1nn(-c2ccc(OC)c(Cl)c2)c(=O)c2c1c1ccccc1n2C | 0 | –
44 | O=S(=O)(Nc1cccc2cccnc12)c1cccc2cccnc12 | -32.2 | –
45 | CCOc1cc(CO)ccc1OCC(=O)N1CCCCC1 | -14 | –
46 | CCOc1ccc(NC(=O)Nc2cc(C)on2)cc1 | -0.741 | –
47 | Cc1cc(C)c(NC(=O)Cn2c(SCC(=O)NCc3ccccc3)nc3ccccc32)c(C)c1 | -28.8 | –
48 | CSC1=N/C(=C\C=C\c2cccs2)C(=O)S1 | – | 12.6 µM (active)
49 | Cc1ccc(-n2c(-c3ccc(Cl)cc3)n[nH]c2=S)cc1 | – | 50.1 µM (active)
50 | CCOc1ccccc1C(=O)Nc1ccc(S(=O)(=O)N2CCCCC2c2cccnc2)cc1 (centres undefined) | -15.2 | –
51 | CCOC(=O)C1CCN(c2c(Nc3cc(C)cc(C)c3)c(=O)c2=O)CC1 | 1.41 | –
52 | CCOC(=O)c1cc2c(=O)n3ccccc3nc2n(CCCOC)c1=NC(=O)C(C)(C)Oc1ccc(Cl)cc1 | 8.53 | –
53 | COc1ccc(OC)c2sc(N3CCN(C(=O)C4COc5ccccc5O4)CC3)nc12 (centres undefined) | -18.2 | –
54 | CCCCCCn1nnc2sc(-c3ccccc3)cc2c1=O | -6.6 | –
55 | Cc1nc(Cl)c(C#N)c2c1CCCC2 | -0.685 | –
56 | Cc1ccc(-n2c(SCC(=O)c3ccccc3)nc3c([nH]c4ccccc43)c2=O)cc1 | -13.9 | –
57 | CCOc1ccc(NC(=O)c2c(NCc3cccc(OC)c3OC)sc3c2CCC3)cc1 | -25.3 | –
58 | Cc1cc(C)n(-c2ccc(NC(=O)C3CCCCN3C(=O)c3cccs3)cc2)n1 (centres undefined) | -13.1 | –
59 | NC(=O)c1ccc(CN2CCC(Cc3ccccc3)CC2)cc1 | -11.7 | –
